Hits are enriched below; roughly 4.2% of the tested compounds scored in any of these assays.
SMARCA2 act: SMARCA2 (BRM) function activators, primary screen, cell-based, luminescence, high throughput. MG213 cells, MMTV-luciferase reporter, dexamethasone, overnight. activation, % at 9.1 µM. 370,000 tested, 1% active; in the data active means activation above about 7.8%;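 further: 0% = vehicle wells and 100% = reference activator wells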
DAX1 inh: DAX1 (NR0B1) inhibitors on StAR promoter, primary screen, cell-based, luminescence, SF-1 (NR5A1), full-length DAX-1; HEK293T StAR-luciferase reporter, SF-1/DAX-1 repression relief; inhibition, % at 6.8 µM; 370,000 tested, 1.1% active; AID 652010, 2013;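 active means inhibition above the mean over all tested compounds plus 3 SD, cut at about 3.6% in these data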;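 further: 0% = DAX-1 cells with DMSO and 100% = cells lacking DAX-1 with DMSO; higher inhibition means more luminescence from relief of DAX-1 repression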
hgDAF12 agonist: H. glycines DAF-12 receptor agonists, primary screen, cell-based, luminescence, HEK293, GAL4 fusion, UAS-luciferase. activation, % at 6.8 µM. HEK293 GAL4-hgDAF12 UAS-luciferase reporter, agonist luminescence; normalized to butyrate control. Nuclear hormone receptor DAF-12 (Heterodera glycines), GAL4 fusion. 370,000 tested, 1.8% active;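 active means activation above a cutoff set at the mean of all screened compounds plus 3 SD, cut at about 10% in these data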;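 further: 0% = DMSO wells and 100% = sodium butyrate wells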
hcDAF12 agonist: H. contortus DAF-12 nuclear receptor activators, primary screen, cell-based, luminescence, HEK293, lit1-tk-luc reporter. HEK293 hcDAF-12 lit1-tk-luc reporter; 0% DMSO, 100% Δ7-dafachronic acid. activation, % at 6.8 µM. 370,000 tested, 1.4% active;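 active means activation above the mean of all tested compounds plus 3 SD, cut at about 5.5% in these data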;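 further: 100% = response to 3 µM Δ7-dafachronic acid high control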
ssDAF-12 act: S. stercoralis DAF-12 nuclear receptor activators, primary screen, cell-based, luminescence, HEK293, GRIP1 co-expression, lit1-tk-luc; Nuclear hormone receptor DAF-12 (Strongyloides stercoralis); HEK293 ssDAF-12/GRIP1 lit1-tk-luc reporter; % of 3 µM dafachronic acid response; activation, % at 6.8 µM; 370,000 tested, 1% active;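 active means activation above the mean over all tested compounds plus 3 SD, cut at about 0.9% in these data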;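 further: 0% = DMSO-only wells and 100% = 3 µM delta7-dafachronic acid wells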
hgDAF12 ag: H. glycines DAF-12 receptor agonists, confirmation, cell-based, luminescence, HEK293, GAL4-LBD fusion; shares compounds with hgDAF12 agonist; HEK293 GAL4-hgDAF12 luciferase reporter, agonist mode; percent of butyrate response; activation, % at 6.8 µM; 3,300 tested, 80% active;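 active means mean activation over triplicate wells above the hit cutoff derived from the earlier primary screen, cut at about 11% in these data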;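 further: 0% = DMSO low control and 100% = 2 mM sodium butyrate high control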
LXR ag 2: LXR agonists, Gal4 luciferase reporter, confirmation, counter-screen for hgDAF-12 agonist project, cell-based, luminescence, HEK293, H. glycines campaign. shares compounds with hgDAF12 agonist. 24 h. activation, % at 6.8 µM. 3,300 tested, under 10 active;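 active means mean activation of the triplicate above a set limit carried over from the primary screen, none filed active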
Target sequence (P55055 whole entry, looked up, the tested form may be a part): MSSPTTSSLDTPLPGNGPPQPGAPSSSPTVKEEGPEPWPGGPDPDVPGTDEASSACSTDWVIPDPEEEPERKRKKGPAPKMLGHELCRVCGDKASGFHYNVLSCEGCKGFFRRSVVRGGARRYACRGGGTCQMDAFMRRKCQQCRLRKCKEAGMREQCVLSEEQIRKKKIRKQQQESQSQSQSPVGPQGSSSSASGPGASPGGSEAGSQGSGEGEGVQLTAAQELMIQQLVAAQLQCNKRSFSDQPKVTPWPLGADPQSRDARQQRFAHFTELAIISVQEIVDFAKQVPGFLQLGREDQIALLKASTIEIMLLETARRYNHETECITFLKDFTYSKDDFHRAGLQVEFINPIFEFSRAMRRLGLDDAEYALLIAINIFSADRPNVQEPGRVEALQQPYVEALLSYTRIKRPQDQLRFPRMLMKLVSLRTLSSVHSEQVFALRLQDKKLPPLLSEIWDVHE
Starred values were filed as active, the others as inactive; · = not tested or not shown.

SMILES | SMARCA2 act | DAX1 inh | hgDAF12 agonist | hcDAF12 agonist | ssDAF-12 act | hgDAF12 ag | LXR ag 2
O=C(Nc1cccc(C(=O)O)c1)Nc1ccccc1Cl | 5.1 | 1.6 | 17.5* | 2.7 | -0.3 | 8.9 | 0.6
CCOC(=O)c1ccc(NCc2nc3ccccc3[nH]2)cc1 | 1.1 | 3.5 | 14.9* | 4.5 | 0.4 | 4.7 | 0.3
COc1ccc(-n2c(SCc3cccc4ccccc34)nnc2-c2ccccc2)cc1 | -6.0 | -1.6 | -0.9 | -2.7 | -1.7 | · | ·
CC(C)(C)OC(=O)N1Cc2cc3ccccc3nc2C1 | 4.3 | 3.6* | 16.3* | 2.9 | 0.4 | 12.9* | 0.5
CCCCCNC(=O)C(c1ccccc1F)n1c(=O)c(-c2ccco2)nc2ccccc21 (stereo unspecified) | -3.9 | 0.5 | -0.3 | -1.8 | -0.8 | · | ·
CCOC(=O)CCSc1nc(C)c2cc(C)c(C)cc2n1 | 3.0 | -0.3 | 2.9 | -0.8 | -1.1 | · | ·
CCOC(=O)c1[nH]c2ccccc2c1NC(=O)c1cc(OC)c(OC)c(OC)c1 | -2.1 | -1.2 | -2.1 | -0.5 | -1.3 | · | ·
C=CCN1C[C@@H](COCc2ccccc2)OCCS1(=O)=O | -5.3 | 0.9 | -0.6 | 0.3 | -0.3 | · | ·
CN(Cc1ccccc1)C(=O)OCc1cn(Cc2ccc(C(F)(F)F)cc2)nn1 | -2.9 | -0.5 | -1.2 | -1.7 | -0.8 | · | ·
O=C(Nc1ccc(NC(=O)C2CC2)cn1)c1ccccc1 | 3.3 | 3.4 | 16.4* | 5.5 | 0.4 | 13.1* | 0.8
CCC(NC(=O)c1ccc2c(ccn2Cc2cccc(-c3ccccc3C(=O)O)c2)c1)c1ccccc1 (stereo unspecified) | -0.5 | -1.6 | -2.4 | -1.1 | -0.8 | · | ·
CCOc1ccc(-c2cc(C(=O)NN=C3CCN(C)CC3)[nH]n2)cc1 | 4.3 | 3.2 | 13.3* | 6.0* | 1.1* | 3.1 | 0.0
COc1ccc(C(=O)O/N=C(\N)c2ccccc2)cc1OC | 6.5 | 2.1 | 16.5* | 5.2 | -0.2 | 11.7* | 0.7
O=C(O)c1ccc(N2CCCCC2)cc1 | -1.6 | -0.1 | -0.2 | -0.7 | -1.8 | · | ·
Cc1ccc(C(=O)CSc2nnc(-c3ccccn3)n2-c2ccccc2)cc1 | 1.8 | -0.3 | 1.9 | -2.6 | -1.3 | · | ·
Cc1cccc(C2=NN(c3ccc(Br)cc3)[C@@H](C(=O)N3CCOC3=O)[C@@H]2C)c1 | -3.6 | -1.0 | 1.3 | 1.2 | 0.0 | · | ·
c1cc(-c2cc3cc(N4CCOCC4)ccc3o2)cs1 | 5.7 | 3.3 | 14.6* | 5.1 | 0.0 | 13.9* | 0.9
COc1cc2ccc(-c3ccc4ccccc4n3)cc2cc1OC | -2.7 | 1.0 | 5.8 | 0.7 | -0.7 | · | ·
CCNC(=S)Nc1ccc(-c2nc3ccccc3[nH]2)cc1 | 4.7 | 4.4* | 14.1* | 2.0 | -0.9 | 16.9* | 0.6
N/C(=N\OC(=O)/C=C/c1ccccc1)c1ccccc1 | 3.3 | 4.3* | 17.4* | 1.7 | 0.6 | 14.5* | 0.7
CCCCN(C(C)=O)c1ccc2c(c1)C1CC2CCN1C(=O)OCc1ccccc1 (stereo unspecified) | -4.3 | -5.3 | -4.5 | -5.0 | -2.4 | · | ·
C=CCN=C1NC(c2ccccc2C(F)(F)F)C(C(=O)OC)=C(C)N1Cc1ccccc1C(F)(F)F (stereo unspecified) | -1.5 | 0.0 | -1.0 | 1.2 | -0.7 | · | ·
CC(C)c1c(C(=O)N/N=C/c2ccco2)nnn1-c1nonc1N | -2.8 | -0.1 | -0.7 | -1.4 | -1.2 | · | ·
O=c1[nH]c2ccccc2nc1/C=C/c1ccc(O)cc1 | 4.4 | 0.3 | 14.1* | -0.9 | -1.2 | 4.3 | 0.6

From PubChem BioAssay
